The record followed here is PubChem BioAssay (Tox21).

Assay [1] is described as follows: A CellTox Green Cytotoxicity Assay to monitor cytotoxicity in HepG2 cells - 8 hour (AID 1224890). Also: nearly all actives have a fitted effect of over 45% in size. The method in brief: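 Real-time, homogeneous cytotoxicity readout: dead-cell DNA staining by CellTox Green in HepG2 monolayers, fluorescence measured at timed intervals up to 40 h of continuous compound exposure.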
The nature of assay [2]: qHTS assay to identify small molecule antagonists of the estrogen receptor alpha (ER-alpha) signaling pathway using the BG1 cell line in the presence of 0.1 nM 17-beta-estradiol - cell viability counter screen (AID 1259241). Also: nearly all actives have a fitted effect of over 40% in size. Summed up: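 Live-cell protease activity (CellTiter-Fluor fluorescence, 30 min) was read in the same wells after VM7Luc4E2 cells had been exposed to compounds with 0.1 nM 17beta-estradiol for 22 hr at 37C.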

Assay [3] is described as follows: qHTS assay to identify small molecule antagonists of the androgen receptor (AR) signaling pathway using the MDA cell line in the presence of 0.5 nM R1881 - cell viability counter screen (AID 1259242). Also: nearly all actives have a fitted effect of over 45% in size. Summed up: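 Cytotoxicity toward MDA-kb2 cells is measured by CellTiter-Fluor live-cell protease fluorescence after 16 hr compound exposure at 37C in the presence of 0.5 nM R1881 stimulator.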

For assay [4], the target named is Estrogen receptor (Homo sapiens) (UniProt P03372). Briefly: qHTS assay to identify small molecule antagonists of the estrogen receptor alpha (ER-alpha) signaling pathway using the BG1 cell line in the presence of 0.1 nM 17-beta-estradiol (AID 1259244). Also: nearly all actives have a fitted effect of over 50% in size. Summed up:
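After 5 days in hormone-depleted medium (charcoal-stripped serum, no phenol red), VM7Luc4E2 cells were seeded, incubated 24 h, then co-treated with compound and 0.1 nM (final) estradiol for 22 h before luminescence detection.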
(In general: qHTS replaces the single test concentration by a dilution series.)

Assay [5] can be described thus: qHTS assay to identify small molecule phospholipidosis (PLD) inducers (AID 1259344; active = well fitted curve in the direction sought with a large enough effect; an effect the other way counts as inactive or inconclusive). Summed up:
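HepG2 cells on collagen I, attached 4 h at 37 C, were co-treated with compound and LipidTOX Red dye for 24 h at 37 C, then fixed with paraformaldehyde plus Hoechst 33342 and imaged by high-content microscopy for phospholipid accumulation.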

Assay [6] in a line: qHTS assay to identify small molecule HDAC inhibitors (AID 1259364). Also: top concentration of the series differs between compounds; nearly all actives have a fitted effect of over 45% in size. The method in brief:
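Homogeneous cell-based luminescent assay of endogenous class I/II HDAC activity; HCT-116 cells, 2 h compound exposure, 30 min HDAC-Glo development at RT.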

A short description of assay [7]: qHTS assay to identify small molecule HDAC inhibitors - cell viability counter screen (AID 1259365). Also: series mostly up to about 92 µM; nearly all actives have a fitted effect of over 50% in size. Summed up: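 HCT-116 (wild type), 1,500 cells/well, overnight 37C/5% CO2; compound in DMSO 2hr; CellTiter-Glo 30min RT; luminescence read.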
Assay [8] in a line: qHTS assay to identify small molecule agonists of the sonic hedgehog signaling (Shh) pathway - cell viability counter screen (AID 1259366). Also: nearly all actives have a fitted effect of over 50% in size. The method in brief: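 CellTiter-Fluor fluorescence read-out, 1 hr at 37C, added after 23hr compound exposure. Cells: 3T3 Gli1-Luc, an NIH/3T3 clone with stably integrated Gli1-Luc reporter, plated 4hr before compound.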
Assay [9] can be described thus: qHTS assay to identify small molecule antagonists of the sonic hedgehog signaling (Shh) pathway - cell viability counter screen (AID 1259367). Also: nearly all actives have a fitted effect of over 55% in size. Summed up: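 NIH/3T3-derived Gli1-Luc reporter cells (2,000 per well) rested 4 hr at 37 C, then received DMSO compounds plus conditioned medium. After 23 hr of treatment, CellTiter-Fluor was added for 1 hr at 37C and fluorescence read.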

Assay [10] can be described thus: qHTS assay to identify small molecule agonists of the sonic hedgehog signaling (Shh) pathway (AID 1259368; calls by dose curve;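 also: NIH/3T3-derived 3T3Gli1-Luc cells carrying a stable Gli1-driven firefly luciferase reporter; series mostly up to about 92 µM; nearly all actives have a fitted effect of over 15% in size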). The method in brief: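 Steps: seed 3T3 Gli1-Luc cells, incubate 4 hr at 37 C, pin-transfer compounds in DMSO alongside a positive control, incubate 24 hr, add luciferase detection reagent, wait 30 min at room temperature, read luminescence.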
Assay [11] deals with Estrogen receptor beta (Homo sapiens) (UniProt Q92731). Briefly: qHTS assay to identify small molecule agonists of the estrogen receptor beta (ER-beta) signaling pathway (AID 1259377; active = well fitted activation curve with a large enough effect in the signal ratio in the repeat runs, not every such curve was filed as active; the % refers to the signal ratio). Summed up:
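Beta-lactamase reporter readout: fluorescence of LiveBLAzer B/G FRET substrate after 2 h at room temperature, following 16 h compound treatment of ER-beta-UAS-bla HEK293T cells at 37C in 2% charcoal-stripped FBS medium.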

Assay [12] has the same target. The experiment in a line: qHTS assay to identify small molecule antagonists of the estrogen receptor beta (ER-beta) signaling pathway (AID 1259378; active = well fitted inhibition curve with a large enough effect in the signal ratio in the repeat runs, not every such curve was filed as active; the % refers to the signal ratio). The method in brief: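 ER-beta-UAS-bla HEK293T (GripTite) cells in 2% charcoal-stripped FBS medium were preincubated 6 hr at 37C, dosed with compound, then stimulated with 1 nM E2 (final) for 16 hr; beta-lactamase reporter read by B/G FRET fluorescence after 2 hr substrate loading.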

Assay [13] in a line: qHTS assay to identify small molecule agonists of the androgen receptor (AR) signaling pathway in the presence of an antagonist - cell viability counter screen (AID 1259379).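 Also: MDA-kb2 human breast cancer cells carrying an MMTV luciferase reporter; series mostly up to about 92 µM; nearly all actives have a fitted effect of over 25% in size.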 The method in brief:
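Fluorescence from CellTiter-Fluor, added after 15 hr and read 1 hr later, gave cell viability. Cells were MDA-kb2 exposed to compounds (15 concentrations) in the presence of 3.0uM nilutamide at 37C, 0% CO2.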

Assay [14] in a line: qHTS assay to identify small molecule agonists of the estrogen receptor beta (ER-beta) signaling pathway - cell viability counter screen (AID 1259380). Also: nearly all actives have a fitted effect of over 30% in size. Also: potency is read from the fitted curve at half-maximal effect. The method in brief:
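Same-well viability counter screen. Cells: ER-beta-UAS-bla HEK293T, plated 6 hr before compound, in 2% charcoal-stripped FBS. Compound exposure 16 hr, 37C; viability by CellTiter-Glo luminescence after 30 min at room temperature.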

Assay [15] in a line: qHTS assay to identify small molecule antagonists of the estrogen receptor beta (ER-beta) signaling pathway - cell viability counter screen (AID 1259382). Also: series mostly up to about 92 µM; nearly all actives have a fitted effect of over 55% in size. Summed up:
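Following a 6 hr plating period, HEK293T cells carrying a UAS-driven beta-lactamase reporter under ER-beta control received compounds and 1nM E2 (final). After 16 hr at 37C and 2 hr substrate loading, CellTiter-Glo luminescence indicated viability.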

The target in assay [16] is Estrogen receptor (Homo sapiens) (UniProt P03372). Briefly: qHTS assay to identify small molecule agonists of the estrogen receptor alpha (ER-alpha) signaling pathway in the presence of an antagonist (AID 1259383; calls by dose curve; also: top concentration of the series differs between compounds; nearly all actives have a fitted effect of over 15% in size). Summed up: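 Cells are hormone-deprived for 5 days (charcoal-stripped FBS, no phenol red), plated for 24hr, spiked with 10.0nM ICI-182,780, then dosed at 15 concentrations. After 22hr at 37C, ONE-Glo luminescence reports ERE-luciferase activity.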

Assay [17] is described as follows: qHTS assay to identify small molecule antagonists of the sonic hedgehog signaling (Shh) pathway (AID 1259369; calls by dose curve; also: nearly all actives have a fitted effect of over 45% in size). The method in brief: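 Inhibition of Shh signalling is measured as reduced Gli1-response-element firefly luciferase output in an NIH/3T3-derived stable reporter clone stimulated with conditioned medium for 24hr.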
Assay [18] is described as follows: qHTS assay to identify small molecule agonists or antagonists of the thyroid stimulating hormone receptor (TSHR) signaling pathway - wild type cell line counter screen (AID 1259384; calls by dose curve). Summed up: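 Wild-type HEK293 cells were plated 18 h at 37 C/5% CO2, pin-dosed with compound plus Ro20-1724 medium, held 30 min at room temperature, then given cAMP-d2 and anti-cAMP-cryptate; fluorescence was read after 1 h. Fifteen concentrations, triplicate.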

Values without a mark were called inactive. Records with an inconclusive call do not appear. Activity calls are given as the source filed them. Unless noted, calls follow the shape of the dose curve; as a rule, active = well fitted curve in the direction sought with a large enough effect in the repeat runs; inconclusive = weak or mixed curves; inactive = no such curve, though single readings can be large; an effect the other way counts as inactive or inconclusive.

Estrogen receptor beta (Homo sapiens), sequence (Q92731 whole entry, looked up): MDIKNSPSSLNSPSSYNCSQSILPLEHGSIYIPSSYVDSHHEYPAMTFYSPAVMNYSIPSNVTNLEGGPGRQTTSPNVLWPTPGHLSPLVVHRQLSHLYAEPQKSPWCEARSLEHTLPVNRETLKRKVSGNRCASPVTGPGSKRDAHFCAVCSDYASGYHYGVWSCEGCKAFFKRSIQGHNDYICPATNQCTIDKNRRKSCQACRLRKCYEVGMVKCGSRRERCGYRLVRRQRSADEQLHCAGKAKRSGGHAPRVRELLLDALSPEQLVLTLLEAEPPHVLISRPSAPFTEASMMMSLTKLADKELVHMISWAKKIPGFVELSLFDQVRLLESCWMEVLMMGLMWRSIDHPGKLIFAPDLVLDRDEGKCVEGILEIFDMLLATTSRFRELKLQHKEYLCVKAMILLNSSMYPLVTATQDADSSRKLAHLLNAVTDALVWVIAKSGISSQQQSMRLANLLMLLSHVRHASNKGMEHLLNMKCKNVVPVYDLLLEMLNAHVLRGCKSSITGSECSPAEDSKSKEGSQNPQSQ
Estrogen receptor (Homo sapiens), sequence (P03372 whole entry, looked up): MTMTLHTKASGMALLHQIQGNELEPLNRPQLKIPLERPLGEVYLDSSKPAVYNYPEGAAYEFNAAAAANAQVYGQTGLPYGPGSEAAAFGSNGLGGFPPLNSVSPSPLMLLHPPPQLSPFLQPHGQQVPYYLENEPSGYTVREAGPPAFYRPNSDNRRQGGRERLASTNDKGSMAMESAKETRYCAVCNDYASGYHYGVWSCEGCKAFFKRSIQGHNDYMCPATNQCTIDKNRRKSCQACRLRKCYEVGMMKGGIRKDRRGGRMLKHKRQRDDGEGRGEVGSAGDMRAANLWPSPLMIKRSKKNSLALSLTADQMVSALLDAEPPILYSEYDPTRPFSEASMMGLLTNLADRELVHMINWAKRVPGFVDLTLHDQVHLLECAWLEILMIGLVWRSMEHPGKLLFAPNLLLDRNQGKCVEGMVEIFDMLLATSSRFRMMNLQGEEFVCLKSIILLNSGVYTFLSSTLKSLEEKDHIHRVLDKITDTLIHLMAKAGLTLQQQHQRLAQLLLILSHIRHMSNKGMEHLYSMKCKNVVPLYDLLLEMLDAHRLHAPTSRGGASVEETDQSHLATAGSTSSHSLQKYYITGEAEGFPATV

As to `COc1ccc(-c2cc(C(F)F)nn2-c2ccc(S(N)(=O)=O)cc2)cc1F`, the Potency result in [1], in assay [2], in [3], in assay [4], in assay [5] and in assay [6] was “inactive” in each case. In addition, the Potency result in assay [7], in assay [8], in assay [9], in assay [10], in assay [11] and in [12] was “inactive” in each case. Moreover, the Potency result in assay [13], in assay [14], in [15] and in [16] was “inactive” in each case.
For the compound `C=CCOC(=O)COCCC(C)C`, the Potency entry in assay [1], in assay [2], in assay [3], in assay [4], in [6] and in [7] was “inactive” each time. Also, the Potency entry in assay [8], in [9], in assay [10], in assay [17], in [11] and in assay [12] was “inactive” throughout. The Potency result in assay [13], in assay [14], in [15] and in [16] was “inactive” in each case.
As to `CCN(CC)CCOc1ccccc1C(=O)CCc1ccccc1`, the Potency entry in assay [1], in assay [2], in [3], in [4], in assay [5] and in assay [6] was “inactive” in each case. Further, the Potency entry in assay [7], in assay [8], in assay [9], in [10], in assay [11] and in [12] was “inactive” each time. The Potency result in [13], in assay [16] and in assay [18] was “inactive” each time. Besides, in assay [14], the Potency was 21.1 µM (active).
For `COc1ccc(CCN(C)CCCN2CCc3cc(OC)c(OC)cc3CC2=O)cc1OC`, the Potency result in assay [1], in assay [2], in [3], in assay [4], in [5] and in [6] was “inactive” in each case. In addition, the Potency result in assay [7], in assay [9], in assay [10], in assay [13], in assay [14] and in assay [15] was “inactive” in each case. Also, the Potency result in assay [16] was “inactive”.
For the compound `O=[N+]([O-])c1ccc2ncccc2c1`, the Potency result in [1], in assay [2], in [3], in assay [4], in [6] and in [7] was “inactive” throughout. For the same compound, the Potency entry in assay [8], in assay [9], in assay [10], in assay [17], in assay [11] and in assay [12] was “inactive” throughout. Further, the Potency entry in [13], in assay [14], in [15], in [16] and in assay [18] was “inactive” throughout.
For `COc1ccc(C2C(=O)c3ccccc3C2=O)cc1`, the Potency entry in assay [1], in assay [2], in assay [3], in [4], in assay [5] and in [7] was “inactive” each time. The Potency result in assay [10], in assay [17], in assay [11], in assay [12], in assay [13] and in assay [14] was “inactive” in each case. The Potency entry in [15] and in assay [16] was “inactive” throughout.
Take `O=C(O)CO`: the Potency result in assay [1], in [2], in assay [3], in assay [4], in [6] and in assay [7] was “inactive” in each case. Also, the Potency entry in assay [8], in assay [9], in assay [10], in assay [17], in [11] and in [12] was “inactive” throughout. Besides, the Potency entry in assay [13], in assay [14], in assay [15], in assay [16] and in assay [18] was “inactive” throughout.
`O=C(O)c1cccc(C[C@@H]2COc3ccc(OCc4nc5cc(F)ccc5s4)cc3[C@@H]2O)c1`: the Potency entry in assay [1], in [2], in [3], in assay [4], in assay [6] and in assay [7] was “inactive” each time. Also, the Potency result in assay [8], in [9], in assay [10], in assay [17], in [11] and in assay [12] was “inactive” throughout. For the same compound, the Potency entry in assay [13], in assay [14], in assay [15], in assay [16] and in [18] was “inactive” in each case.
